Source: PubChem BioAssay (National Center for Advancing Translational Sciences (NCATS))
HCMV antiviral = human cytomegalovirus inhibition; HFF cells, HCMV-luciferase reporter, 72 h; stronger effect = lower value; activity change, negative = inhibition, % at 57.5 µM; 410,000 tested, 4.5% active; AID 1259415; in the data active means activity change below about -60%; inconclusive means no clear call, values can overlap the other calls; inactive means above about -39%; further: on the % scale 0 is the no-effect control and ±100 the full control effect
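After 16 h attachment at 37C, HFF cells received test compound and HCMV-luciferase (1 PFU/cell); reporter luminescence read 72 h later, data normalized against buffer-only and known inhibitor Salinomycin.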
SARS PLpro yeast = SARS-CoV PLP inhibition in yeast. 330,000 tested, 0.19% active. AID 485353. S. cerevisiae expressing SARS-CoV PLpro, growth rescue. Potency, µM (titrated, usually from 32.9 µM), for the others: top-dose activity, positive = growth rescue, hits mostly activators; calls by dose curve; further: potency means the concentration at half of the fitted maximal effect; 0% is about no effect; nearly all actives have a fitted effect of over 55% in size
Marburg entry inh = inhibitors of Marburg virus binding or cell entry | Potency, µM (top dose mostly 37.8 µM), without a hit: at the top dose activity change, negative = inhibition, most hits filed as inhibitors | 300,000 tested, 1.8% active | Marburg virus pseudotyped entry inhibition, cell reporter | AID 540276; calls by dose curve; tested in HEK293 cells; further: potency means the concentration at half of the fitted maximal effect; on the % scale 0 is the no-effect control and ±100 the full control effect
HCV inh = blocks hepatitis C virus; Potency, µM (doses to about 41.8 µM), inactives show top-dose activity change, negative = inhibition, actives largely listed as inhibitors; AID 651820; Huh7.5.1 HCVcc-Cre infection, luciferase reporter, 44 h; 340,000 tested, 3.4% active; active means well fitted inhibition curve with a large enough effect; inconclusive means small, poorly fitted or top-dose-only effect, or another doubt; inactive means no such curve, though single readings can be large or run the other way; further: potency means the concentration at half of the fitted maximal effect; on the % scale 0 is the no-effect control and ±100 the full control effect
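Cells seeded at 1,000/well and cultured 4 h, then compounds added followed by HCVcc-Cre virus (~0.5 moi). After 44 h further culture, luciferase substrate was added, plates held 15 min at room temperature, and luminescence read for 15 sec.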
FMDV antiviral = antivirals against foot and mouth disease virus; FMDV antiviral cell-based qHTS; Potency, µM (top dose mostly 57.9 µM), without a hit: at the highest dose activity change, negative = inhibition, actives largely listed as inhibitors; 410,000 tested, 1.2% active; calls by dose curve; tested in HEK293T cells; further: read-out not given here; potency means the concentration at half of the fitted maximal effect; on the % scale 0 is the no-effect control and ±100 the full control effect; nearly all actives have a fitted effect of over 45% in size
LASV entry inh = Lassa virus entry inhibition; Lassa virus pseudotype entry inhibition, cell reporter; Potency, µM (doses to about 37.9 µM), for inactives: at the top dose activity change, negative = inhibition, most hits filed as inhibitors; 300,000 tested, 1.2% active; AID 540256; calls by dose curve; tested in HEK293 cells; further: potency means the concentration at half of the fitted maximal effect; on the % scale 0 is the no-effect control and ±100 the full control effect; nearly all actives have a fitted effect of over 50% in size
* marks the source's active call; other numbers are inactive results; ? = inconclusive; . = no result shown; [ ] = another dose, or the depositor's remark. Rows were chosen to be rich in hits. Some 8% of all compounds tested hit in one or more screens of this group.

SMILES	HCMV antiviral	SARS PLpro yeast	Marburg entry inh	HCV inh	FMDV antiviral	LASV entry inh
Cc1cccc(OCC(=O)Nc2cccc(C(=O)OCc3cc(=O)n4c(C)csc4n3)c2)c1	-61.4*	.	.	.	-18.5%	-25.3%[46.1 µM]
COC(=O)CSc1nc2cc(Cl)ccc2c(=O)n1C1CCCC1	86.2	-3.4%	-19.5%	-18.5%	-21.3%	-33.3%
Cc1cccc2nc(-c3ccco3)c(Nc3ccccc3)n12	?	-16.9%	.	?	?	.
COc1ccc(S(=O)(=O)N2CCc3ccccc32)cc1C(=O)Nc1ccc(C(N)=O)cc1	-37.9	1.5%	.	?	?	.
Cc1cc(NC(=O)c2ccc(Br)c(S(=O)(=O)N3CCCC3)c2)no1	-69.1*	0.2%	-27.1%	?	?	0.9%
O=C(CN1C(=O)C2C3C=CC(C4CC34)C2C1=O)Oc1ccccc1 (stereo not given)	-0.7	0.7%	.	17.2%	-15.1%	.
COc1ccc(OCC(=O)Nc2ccc(N3CCN(C(=O)c4ccccc4)CC3)c(Cl)c2)cc1	?	9.0%	?	?	11.2µM*	?
COc1ccccc1N(CC(=O)N/N=C/c1ccc(OCC(=O)NCc2ccco2)cc1)S(=O)(=O)c1ccc(C)cc1	.	1.8%	?	5.01µM*	-24.7%	?
CN(C)CCCNC(=O)C[C@H]1C[C@H](C(=O)N2CCOCC2)[C@@]2(CCC3CCCC3)c3[nH]c4cc(-c5ccco5)ccc4c3CCN2C1=O	?	-4.7%	.	7.94µM*	-24.6%	.
COc1cc(NC(=O)CCS(=O)(=O)c2nc(-c3cccs3)cc(C(F)(F)F)n2)cc(OC)c1OC	-98.4*	-4.6%	?	.	25.1µM*	?
CC(C)(CNC(=O)c1ccc([N+](=O)[O-])c(Cl)c1)CNC(=O)c1ccc([N+](=O)[O-])c(Cl)c1	-96.8*	4.6%	?	?	?	?
CCOC(=O)c1c(-c2ccccc2)[nH]c2ccc(C)cc12	-15.5	.	.	.	.	.
NC(=O)CCCn1c(C(=O)c2ccc(Cl)cc2)c2ccc([N+](=O)[O-])cc2[n+]1[O-]	?	1.8%	.	?	-3.2%	.
COc1ccc([C@@H]2C(C(=O)N3CCCC3)CC(=O)N2C(=O)CCc2ccccc2)cc1 (stereo not given in full)	-3.2	.	.	.	.	.
Cc1ccc(N2C(=O)C[C@H](Cn3nc(C)cc3C)C2=O)cc1	.	.	-0.9%	.	.	.
CCOC(=O)Cc1csc(NC(=O)Nc2ccc(Cl)cc2)n1	2.8	-0.3%	?	11.2µM*	?	?
CC1=NN(C(N)=S)C(C)(C)C1	-4.5	0.1%	.	15.5%	-8.4%	.
CCn1c2ccccc2c2cc(NC(=O)c3cccc(OC)c3)ccc21	45.3	-11.7%	?	11.2µM*	23.5%	?
COC1=C[C@H](C(=O)NCc2ccccn2)[C@@]2(C)Cc3ccccc3[C@@H]2CC1=O	.	.	-29.0%[14.2 µM]	.	.	.
CC1CCCN(c2ccc(C(=O)N3CCC4(CC3)OCCO4)cc2[N+](=O)[O-])C1 (stereo not given)	-25.1	-4.4%	?	26.7%	42.0%	-7.4%
COc1ccc(C(=O)NC(=S)Nc2nc(C)cc(C)n2)cc1Br	9.7	-1.3%	1.1%[46.1 µM]	?	18.0%	5.3%[46.1 µM]
Cc1ccc(CSc2nnc3ccc(-c4ccncc4)nn23)cc1	-60.2*	-7.3%	.	-17.3%	1.2%	.
CC(CC(=O)Nc1ccc2c(c1)c(=O)n(C)n2Cc1ccc(Cl)cc1)C(F)(F)F (stereo not given)	-71.9*	.	.	.	-14.4%	.
CC(=O)c1ccc(NC(=S)N2CCCC(C(F)(F)F)C2)cc1 (stereo not given)	-8.1	0.2%	-13.5%[46.1 µM]	19.9%	20.3%	24.4%
Oc1ccc(Br)cc1/C=N/Nc1nc(N2CCCCC2)nc(N2CCOCC2)n1	?	-1.9%	2.51µM*	?	-17.6%	-20.2%[46.1 µM]
SMILES	HCMV antiviral	SARS PLpro yeast	Marburg entry inh	HCV inh	FMDV antiviral	LASV entry inh
NC(=S)Nc1cc2ccccc2c2ccccc12	-72.3*	26.3%	-20.5%	?	?	-10.8%
CC(=O)NCCC(=O)NCc1ccc(F)cc1	50.5	-3.9%	17.8%[46.1 µM]	12.5%	11.7%	18.8%
O=C(NCc1ccc2c(c1)OCO2)c1c(-c2ccccc2)sc2ccccc12	61.5	-3.4%	.	25.6%	35.5%	.
COc1cccc(CNC(=O)c2ccc(CN3CC(=O)N4CCCCC4C3=O)cc2)c1 (stereo not given)	-24.0	.	.	.	-11.1%	-0.6%[46.1 µM]
CCn1c2ccccc2c2cc(NS(=O)(=O)c3ccc(C)cc3)ccc21	-60.5*	-8.2%	?	?	12.0%	?
NC(c1csc(NC(=O)Nc2cccc(Cl)c2)n1)c1ccccc1Cl (stereo not given)	-75.8*	.	.	.	-13.1%	.
CC(=O)Nc1ccccc1-c1nc(CNC(=O)c2cc(C)ccc2C)c(C)o1	.	.	.	.	-7.9%	.
O=S(=O)(NC1CCCC1)c1ccc(S(=O)(=O)N2CCc3ccccc32)cc1	-98.5*	-11.2%	?	?	?	?
Cc1c(C(=O)Nc2ccc(S(=O)(=O)N(C)C3CCN(C)CC3)cc2)oc2ccccc12	?	-10.3%	-102.3%	6.31µM*	-22.8%	?
CC(C)C(=O)N1N=C(c2ccc(NS(C)(=O)=O)cc2)CC1c1cccs1 (stereo not given)	49.6	13.7%	?	?	18.9%	?
COc1ccccc1CCn1c(=O)c(-c2ccc(F)c(F)c2)nc2cncnc21	.	.	.	.	-8.4%	.
COc1ccccc1N=c1sc2ccccc2n1C	-25.9	-23.7%	-16.9%	1.78µM*	.	-2.1%
CCS(=O)(=O)c1nc(S(=O)(=O)c2ccc(C)cc2)c(N2CCN(C)CC2)s1	-33.8	-3.8%	.	-10.2%	4.3%	.
COc1ccc(C(=O)OC(C)C(=O)NC2CCCCC2C)cc1S(=O)(=O)N1CCOCC1 (stereo not given)	-98.0*	2.4%	-13.2%	8.7%	-7.2%	11.8%
Cc1cccc2nc(COc3ccc4ccccc4c3Br)cn12	68.8	2.1%	10µM*	-26.0%	4.6%	?
Cc1cccc(-c2nc(CN3CCCC(C(=O)NC4CCCCCC4)C3)c(C)o2)c1 (stereo not given)	27.3	0.9%	?	?	?	?
COc1cc2c3nnc(-c4ccc(F)cc4)c-3cn(Cc3ccccc3F)c2cc1OC	-89.4*	1.9%	?	?	?	?
COCCn1ccc2c(OCC(=O)NCc3ccc(F)cc3)cccc2c1=O	5.9	.	.	.	-19.6%	?
CCOc1cc(C(=O)Nc2ccc(C)cc2O)ccc1OCC(=O)N1CCOCC1	21.9	.	-5.9%	?	-8.9%	7.3%
Cc1nc2ncnn2c(C)c1CCC(=O)NCCc1ccccc1	41.8	0.7%	12.0%	3.9%	34.1%	15.4%
O=C(Cc1ccc(Cl)cc1)N/N=C/c1ccc(O)c(O)c1	-34.2	.	.	.	-22.3%	.
CNC(=O)c1c(NC(=O)c2ccc(S(=O)(=O)N3CCCCC3)cc2)sc2c1CCC2	-21.5	.	.	.	16.8%	-17.8%[46.1 µM]
CS(=O)(=O)N1CCc2cc(C(=O)NCc3ccccc3)ccc21	-16.6	.	?	.	9.6%	-15.0%[46.1 µM]
COC(=O)C(Nc1ccccc1Cl)(c1cc(C)c(O)c(C)c1)C(F)(F)F (stereo not given)	-77.6*	-25.9%	?	14.1µM*	-8.2%	?
